Source: PubChem
A selection: hits, their analogues and other compounds. The true share with any hit is near 20%.
HCMV inh: blocks human cytomegalovirus replication. HFF cells, HCMV-luciferase reporter, 72 h; hits give low values. activity change, negative = inhibition, % at 57.5 µM. actives 4.5% (n = 410,000). AID 1259415; in the data active means activity change below about -60%; inconclusive means no clear call, values can overlap the other calls; inactive means above about -39%; further: on the % scale 0 is the no-effect control and ±100 the full control effect
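Compounds were evaluated in HFFs infected with an HCMV luciferase reporter virus (MOI 1 PFU/cell). Luciferase in lysates collected 72 h post infection served as the replication measure.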
Cycloheximide cs: counter-screen for Shiga toxin inhibitors: cycloheximide protein synthesis inhibition; max response, %; cell reporter, cycloheximide protein synthesis inhibition counterscreen; actives 12% (n = 300,000); AID 2314; in the data active means max response mostly above about 13%, no sharp cut-off; inactive means mostly below about 14%; further: read at 38.3 µM for the half of the compounds with a filed dose; 0% is about no effect
Pf growth 96h: P. falciparum growth inhibition at 96 hour, primary screen for plastid delayed-death inhibitors; Potency, µM (highest dose often 28.7 µM), for the others: at the highest dose activity change, negative = inhibition, usual class: inhibitors; AID 504834; P. falciparum luciferase reporter growth, 96 h; actives 6.9% (n = 320,000); further: potency means the concentration at half of the fitted maximal effect; on the % scale 0 is the no-effect control and ±100 the full control effect
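Infected RBCs, 2% Hct / 0.05% parasitemia final; luciferase-reporter P. falciparum; cpd 96 h, 37 C, 5% CO2; luciferase detection reagent; luminescence.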
Pf growth 48h: P. falciparum growth inhibition at 48 hours (one generation). P. falciparum luciferase growth in erythrocytes, 48 h. Potency, µM (doses to about 28.7 µM), without a hit: at the highest dose activity change, negative = inhibition, hits mostly inhibitors. actives 5.9% (n = 310,000); further: potency means the concentration at half of the fitted maximal effect; on the % scale 0 is the no-effect control and ±100 the full control effect
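Luminescence readout; reporter = integrated firefly luciferase in P. falciparum. RBC culture at 2% hematocrit, 0.1% parasitemia final, 37 C/5% CO2; decreased signal taken as growth inhibition.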
Shiga toxin inh: inhibitors of Shiga toxin in Vero cells; inhibition, % at 38.7 µM; actives 9.2% (n = 290,000); Vero cells, Shiga toxin protein synthesis inhibition reporter; in the data active means inhibition mostly above about 28%, no sharp cut-off; inactive means mostly below about 43%; further: 0% is about no effect
An asterisk follows results filed as active; ? = inconclusive; · = not tested or not shown; [ ] = another dose, or the depositor's remark. Unless noted, the call rests on the fitted dose curve; in most records, active means well fitted inhibition curve with a large enough effect; inconclusive means small, poorly fitted or top-dose-only effect, or another doubt; inactive means no such curve, though single readings can be large or run the other way.

SMILES | HCMV inh | Cycloheximide cs | Pf growth 96h | Pf growth 48h | Shiga toxin inh
CCc1ccc(NC(=O)C(=O)NNC(=O)c2cccc(OC)c2)cc1 | -10 | 1 | 10% | 25% | -10
CC1CCN(C(=O)C2CC(c3ccc(F)cc3)=NO2)CC1 (stereo unspecified) | -7 | 36* | · | 71% | 98*
Cc1ccsc1/C=N/Nc1nc(Cl)c(Cl)cc1Cl | 83 | 41* | 156% | -8% | 45
S=C(Nc1ccc(Oc2ccccc2)cc1)N1CCOCC1 | -26 | 12* | 1.2µM* | 20% | 25
CC1(C)CC(=O)c2c(nn(-c3ccccc3)c2-c2ccncc2)C1 | -6 | -4 | -13% | -24% | -7
O=C(Oc1ccc(NC2=C(Cl)C(=O)c3ccccc3C2=O)cc1)c1ccc([N+](=O)[O-])cc1 | · | 18* | 31% | 17% | -3
COc1ccc(CCN2C(=O)c3[nH]nc(-c4ccccc4O)c3C2c2ccc(OC)cc2)cc1 (stereo unspecified) | -36 | · | · | · | ·
CCn1c(P(C)(=O)O)nc2cc(NC(=O)c3ccccc3Cl)ccc21 | -15 | -5 | 1% | 4% | 8
Cc1ccccc1C(=O)Nc1ccc(C(=O)OCc2cc(=O)n3nc(C4CC4)sc3n2)cc1 | -81* | · | · | · | ·
O=C(Nc1ccc([N+](=O)[O-])cc1)Nc1ccc(OC(F)F)c(Cl)c1 | -101* | -6 | -15% | 1.9µM* | -9
Cc1cccc(NC(=O)NCC(c2ccc(F)cc2)N2CCN(C)CC2)c1 (stereo unspecified) | -22 | 19* | ? | ? | 20
O=Cc1ccc(O)c2ncccc12 | · | 14 | ? | 6.6µM* | 34
O=C(NC(=S)NNC(=O)c1ccccc1O)c1ccc([N+](=O)[O-])cc1 | -70* | -2 | 16% | · | 15
Cc1nc2cccnc2n1C1CCN(S(=O)(=O)c2ccc(Cl)cc2)CC1 | -23 | · | · | · | ·
Cc1nn(C)c(C(=O)NNC(=S)Nc2ccc(Cl)cc2)c1[N+](=O)[O-] | -1 | 12 | 49% | 7% | -1
Cc1nn(S(=O)(=O)c2ccc(C(C)(C)C)cc2)c(C)c1S(=O)(=O)N1CCCCCC1 | -8 | · | · | · | ·
CCC12CN3CC(CC)(CN(C1)C3c1c[nH]c3ccccc13)C2=O (stereo unspecified) | 34 | · | · | · | ·
CSc1ncccc1C(=O)N1CCN(S(=O)(=O)c2ccc3ccccc3c2)CC1 | -83* | · | ? | ? | ·
Cc1cc(OC(=O)c2cc(Cl)ccc2Cl)c([N+](=O)[O-])c(=O)[nH]1 | ? | -4 | 65% | 43% | -8
CCOc1ccc2nc(N3CCCC(C(=O)Nc4ccc(Br)c(C)c4)C3)sc2c1 (stereo unspecified) | 24 | · | · | · | ·
CS(=O)(=O)NCCNc1ccc(C(F)(F)F)cc1[N+](=O)[O-] | -15 | -1 | 3% | 14% | -13
CCCn1nnnc1NC(=O)c1ccc2ccccc2c1 | 1 | 6 | ? | 0% | -5
Cc1ccc(-n2c(C)cc(C(=O)COC(=O)C3=NNC(=O)CC3)c2C)cc1 | -7 | 8 | · | ? | 13
COc1ccc([N+](=O)[O-])cc1-c1[nH]c(-c2ccc(C(=O)O)cc2)nc1-c1ccccc1 | -14 | 1 | ? | 8.3µM* | -9
O=C(NC1CCCC1)C(c1ccccn1)N(C(=O)c1csnn1)c1ccccc1Br (stereo unspecified) | 9 | · | 2.1µM* | 6% | ·
SMILES | HCMV inh | Cycloheximide cs | Pf growth 96h | Pf growth 48h | Shiga toxin inh
CCOC(=O)c1cn(CC2CC2)c2cc(F)c(F)cc2c1=O | -25 | -2 | ? | -18% | 7
COc1cccc(C(=O)CSc2nnc(-c3cc(OC)cc(OC)c3)o2)c1 | -20 | 2 | 5% | 10% | -13
Cc1onc(-c2ccccc2)c1C(=O)OCC(=O)c1ccc(F)cc1 | -29 | · | · | · | ·
COc1ccccc1C(=O)Nc1nnc(SCC(=O)NC2CCCC2)s1 | · | 63* | 105% | 216% | 166*
O=C(CCC(=O)N1CCCC1)N1CCCC1 | -8 | -2 | 37% | 31% | 7
Cc1onc(-c2ccccc2)c1C(=O)OCCOc1ccc([N+](=O)[O-])cc1[N+](=O)[O-] | ? | -2 | 4.1µM* | · | 21
